Records with an inconclusive call do not appear. Calls of active or inactive are those of the source. Calls come from the whole dose curve; as a rule, active = well fitted curve in the direction sought with a large enough effect in the signal ratio in the repeat runs (not every such curve was filed as active); inconclusive = weak or mixed curves, or a change in a side signal; inactive = no such curve, though single readings can be large or run the other way; the % refers to the signal ratio.
Assay: qHTS assay to identify small molecule agonists of the NFkB signaling pathway (AID 1159509)
Settings: NFkB-bla ME-180 cells, beta-lactamase FRET ratio, 5 h; series mostly up to 61 µM
Source text: National Center for Advancing Translational Sciences [NCATS]
NIH Chemical Genomics Center [NCGC]
U.S. Environmental Protection Agency [EPA]
National Institutes of Environmental Health Sciences [NIEHS]
National Toxicology Program [NTP]
U.S. Food and Drug Administration [FDA]
Transcription factors and their stimulated target gene expression play pivotal roles across many cellular processes including responses to environmental stimuli. Proper regulation of associated pathways is critical to maintain cell health and function. Constitutive activation of transcription factor pathways has been implicated in tumors as it may block cellular functions such as apoptosis and lead to invasion and metastasis. One important transcription factor that stimulates gene expression in response to cytokines, UV radiation, and other stimuli is nuclear factor-kappa B (NFkB). To measure activation of the NFkB pathway, the CellSensor NFkB-bla ME-180 cell line (Life Technologies, Carlsbad, CA) that stably expresses beta-lactamase reporter gene under the regulation of a NF-kB response element was used. This assay allows measurement of the NFkB pathway activity induced by compounds in a ME-180 cell line. This system quantitates NF-kB activity using a FRET-based assay system where beta-lactamase expression disrupts FRET, allowing for fluorescent measurement of activity. This cell line has been used to screen the Tox21 10K compound library and to identify compounds that induce the NFkB pathway activity.
Tox21 Assay Protocol Summary:
NFkB-bla ME-180 cells were dispensed at 2,000 cells/6 uL of assay medium per well into black wall/clear-bottom 1536-well plates using a Multidrop Combi (ThermoFisher Scientific, Waltham, MA) dispenser. After the assay plates were incubated at 37 C and 5% CO2 for an overnight, 23 nL of compounds dissolved in DMSO, positive controls or DMSO only was transferred to the assay plate by a Pintool station (Kalypsys, San Diego, CA). The assay plates were incubated at 37 C and 5% CO2 for 5 hr. One uL of LiveBLAzer B/G FRET substrate (Life Technologies) was added using a Flying Reagent Dispenser (Aurora Discovery, San Diego, CA) and the plates were incubated at room temperature for 1.5 hr. Fluorescence intensity (405 nm excitation, 460 nm and 530 nm emissions) was measured using an Envision plate reader (PerkinElmer, Shelton, CT).

Row | SMILES | outcome
1 | OC[C@@H](O)[C@@H](O)[C@H](O)[C@@H](O)CO | inactive
2 | O=C1N=C(O)CN1/N=C/c1ccc(-c2ccc([N+](=O)[O-])cc2)o1 | inactive
3 | Oc1ccc2ccccc2c1 | inactive
4 | CC1COc2ccccc2N1C(=O)C(Cl)Cl (stereo not given) | inactive
5 | CC(C)(C)C(=O)C1C(=O)c2ccccc2C1=O | inactive
6 | CC1(C)O[C@@H]2C[C@H]3[C@@H]4C[C@H](F)C5=CC(=O)CC[C@]5(C)[C@H]4[C@@H](O)C[C@]3(C)[C@]2(C(=O)CO)O1 | inactive
7 | COC(=O)Nc1nc2ccc(Sc3ccccc3)cc2[nH]1 | inactive
8 | C[C@@H]1O[C@@H](OC[C@H]2O[C@@H](Oc3c(-c4ccc(O)c(O)c4)oc4cc(O)cc(O)c4c3=O)[C@H](O)[C@@H](O)[C@@H]2O)[C@H](O)[C@H](O)[C@H]1O | inactive
9 | CC(C)n1c(/C=C/[C@@H](O)C[C@@H](O)CC(=O)O)c(-c2ccc(F)cc2)c2ccccc21 | inactive
10 | CC#C[C@]1(O)CC[C@H]2[C@@H]3CCC4=CC(=O)CCC4=C3[C@@H](c3ccc(N(C)C)cc3)C[C@@]21C | inactive
11 | CCCCCCC(C)(C)S | inactive
12 | CC1=C(CC(=O)O)c2cc(F)ccc2/C1=C\c1ccc(S(C)=O)cc1 (stereo not given) | inactive
13 | OCC1CCCO1 (stereo not given) | inactive
14 | C=C(C)C(=O)OCCC[Si](OC)(OC)OC | inactive
15 | Nc1nc2ncc(CNc3ccc(C(=O)N[C@@H](CCC(=O)O)C(=O)O)cc3)nc2c(=O)[nH]1 | inactive
16 | O=[N+]([O-])C(CO)(CO)CO | inactive
17 | CN(CCOc1ccc(CC2SC(=O)NC2=O)cc1)c1ccccn1 (stereo not given) | inactive
18 | Clc1ccc(Cl)c(Cl)c1Cl | inactive
19 | O=C1O[C@H](CO)[C@@H](O)[C@H](O)[C@H]1O | inactive
20 | CC(C)(CO)COC(=O)C(C)(C)CO | inactive

Row | SMILES | outcome
21 | O=C1CCCCC1 | inactive
22 | CCCCC(CC)COC(=O)/C=C\C(=O)OCC(CC)CCCC (stereo not given) | inactive
23 | O=[N+]([O-])c1cc(N(CCO)CCO)ccc1NCCO | inactive
24 | C[C@@H](O)[C@H]1C(=O)N2C(C(=O)O)=C(S[C@@H]3CN[C@H](C(=O)N(C)C)C3)[C@H](C)[C@H]12 | inactive
25 | CCC(C)C=O (stereo not given) | inactive
26 | Oc1ccc(OCc2ccccc2)cc1 | inactive
27 | CCCCCCCCCC(=O)O | inactive
28 | CCOC(=O)/C=C\C(=O)OCC | inactive
29 | CCCCC(CC)COC(C)=O (stereo not given) | inactive
30 | O=Nc1ccc(O)cc1 | inactive
31 | O=C(Cl)c1c(Cl)c(Cl)c(C(=O)Cl)c(Cl)c1Cl | inactive
32 | Oc1ccc2ccccc2c1N=Nc1ccccc1 | inactive
33 | OCCOCCOCCOCCO | inactive
34 | c1ccc2[nH]cnc2c1 | inactive
35 | CS(=O)(=O)Nc1ccc([N+](=O)[O-])cc1Oc1ccccc1 | inactive
36 | CC1=CC[C@H]2C[C@@H]1C2(C)C | inactive
37 | O=S(=O)(Oc1ccc(Cl)cc1Cl)c1ccccc1 | inactive
38 | O=c1c(-c2ccc(O)cc2)coc2cc(O)ccc12 | inactive
39 | C=C(C#N)C(=O)OCC | inactive
40 | NCCNCCNCCNCCN | inactive
